Measured values: article PMC4336329 (PLoS ONE, 2015)
In all, about 310,000 compounds went through this assay and about 2,200 (0.71%) showed an effect of 50% or more. The effect is printed as a negative number. For the sample, strong results were picked, then their nearest neighbours and some compounds at random.

Each molecule was assayed against human ether-à-go-go-related gene (hERG) potassium channel (human, UniProt Q12809) (assay: primary screen, population patch clamp on CHO cells stably expressing hERG; higher = less effect of the substance).
Chain of human ether-à-go-go-related gene (hERG) potassium channel (Q12809 whole entry, looked up): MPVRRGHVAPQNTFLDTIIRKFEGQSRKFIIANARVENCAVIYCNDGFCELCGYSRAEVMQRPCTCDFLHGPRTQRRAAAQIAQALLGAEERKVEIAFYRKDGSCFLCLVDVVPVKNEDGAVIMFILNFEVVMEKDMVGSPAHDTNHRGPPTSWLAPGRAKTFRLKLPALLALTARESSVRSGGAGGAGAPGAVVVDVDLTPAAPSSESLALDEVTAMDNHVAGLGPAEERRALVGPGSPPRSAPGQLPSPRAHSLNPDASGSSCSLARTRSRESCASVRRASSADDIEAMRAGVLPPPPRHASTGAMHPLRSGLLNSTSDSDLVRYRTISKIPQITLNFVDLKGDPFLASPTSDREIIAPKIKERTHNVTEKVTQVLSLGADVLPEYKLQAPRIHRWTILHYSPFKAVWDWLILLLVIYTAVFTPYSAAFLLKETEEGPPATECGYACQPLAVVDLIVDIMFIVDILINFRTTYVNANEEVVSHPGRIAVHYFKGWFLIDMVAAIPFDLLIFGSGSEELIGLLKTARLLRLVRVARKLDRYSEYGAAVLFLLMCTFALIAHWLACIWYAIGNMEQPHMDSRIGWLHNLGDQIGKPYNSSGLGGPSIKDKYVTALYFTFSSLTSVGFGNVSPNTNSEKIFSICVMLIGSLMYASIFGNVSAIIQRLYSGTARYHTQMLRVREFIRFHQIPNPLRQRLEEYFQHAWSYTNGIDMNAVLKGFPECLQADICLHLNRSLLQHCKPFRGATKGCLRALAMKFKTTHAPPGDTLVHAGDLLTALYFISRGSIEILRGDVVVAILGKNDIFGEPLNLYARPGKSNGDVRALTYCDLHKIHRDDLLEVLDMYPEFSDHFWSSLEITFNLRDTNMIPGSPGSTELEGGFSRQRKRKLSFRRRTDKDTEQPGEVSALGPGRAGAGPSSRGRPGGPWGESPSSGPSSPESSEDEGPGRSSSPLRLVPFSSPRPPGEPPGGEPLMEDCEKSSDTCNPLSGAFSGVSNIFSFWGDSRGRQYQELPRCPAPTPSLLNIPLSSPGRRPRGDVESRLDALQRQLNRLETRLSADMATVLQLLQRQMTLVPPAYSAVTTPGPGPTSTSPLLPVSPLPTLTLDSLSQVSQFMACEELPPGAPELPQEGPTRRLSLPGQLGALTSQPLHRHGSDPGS

Structure (SMILES)	hERG current change (%, negative = inhibition) at 1uM [%]
CCn1c(C)cc(C(=O)CSc2nnnn2C2CCCC2)c1C	-9.53
O=C(c1ccccc1Br)N1CCCC(c2nc(-c3cccs3)no2)C1 (stereo not drawn)	13.2
Cc1cc2nc(-c3ccc(SCc4ccc(C(=O)O)cc4)nc3)[nH]c2cc1C	14.5
CCOC(=O)c1sc(=S)n(-c2ccccc2)c1N(C(C)=O)C(C)=O	15.5
COc1ccccc1N(CC(O)CN1CCCCC1)S(=O)(=O)c1ccc(C)cc1 (stereo not drawn)	2.61
C/C(=N\NC(=O)c1ccc(CN2CCOCC2)cc1)c1ccc([N+](=O)[O-])cc1	10
COc1ccc(Cc2noc(CN3CCCC(C(=O)c4cccs4)C3)n2)cc1OC (stereo not drawn)	9.47
CCN1CCN(C(=O)COc2ccc(S(=O)(=O)Nc3ccc(Cl)cc3)cc2)CC1	12.1
CN(C(=O)CSc1nnc(CNC(=O)c2ccccc2)o1)c1ccccc1	1.84
Br.O=C(CN1C2=NCCN2c2ccccc21)c1ccc(Br)cc1	-28.4
CCOc1ccc(N(C(=O)CNS(=O)(=O)c2ccccc2)C(CC)C(=O)NCc2ccco2)cc1 (stereo not drawn)	4.35
NC(=O)CCCn1c(C(=O)c2ccc(Cl)cc2)c2ccc([N+](=O)[O-])cc2[n+]1[O-]	-58.2
CCCCCCCCOC(=O)c1nc(Cl)c(Cl)c(N)c1Cl	-64.4
O=C(C[n+]1ccc(C(=O)N/N=C/c2ccc(O)cc2)cc1)c1ccccc1.[Br-]	4.63
Cc1ccc(/C=N/Nc2nnc(Cl)c3ccccc23)cc1	-1.46
CNNC(=S)NCCC1=CCCCC1	10.2
CC(=O)c1cccc(OCC(O)CN2CC=C(c3ccccc3)CC2)c1.O=C(O)C(=O)O (stereo not drawn)	-50
Cc1ccnc(SCc2cc(=O)c(OC(=O)c3ccccc3)co2)n1	15
CC(C)(C)CN1CCNC(=O)C1CC(=O)NCCc1cnn(-c2ccccc2)c1 (stereo not drawn)	5.53
Cc1ccc(-c2nnn(CC(=O)NCCC3=CCCCC3)n2)cc1	18.4
COc1ccc(CN2CCN(c3ccccc3OC)CC2)c(OC)c1.O=C(O)C(=O)O	-47.7
Cc1ccc(/C=C2\SC(=S)N(CCCC(=O)Nc3ccccn3)C2=O)cc1	3.9
CC(=O)c1ccc(C(=O)NC2CC(C)(C)Cc3c2cnn3-c2ccccc2)cc1 (stereo not drawn)	5.88
O=c1nc2n(c3ncccc13)CCC2	16.1

Structure (SMILES)	hERG current change (%, negative = inhibition) at 1uM [%]
CN(CC(=O)Nc1cccc(F)c1)C(=O)c1ccccc1Sc1ccccc1C#N	-8.06
Nc1nc(CN2CCN(c3ccccn3)CC2)nc(Nc2ccc(F)cc2)n1	-49
Cc1cc2oc(C(=O)N3CCN(CCc4ccccn4)CC3)c(C)c2cc1C	-6.88
Cc1sc2nc(CN3CCCC3)nc(N3CCN(S(=O)(=O)c4ccccc4)CC3)c2c1C	-19.4
COC(=O)C1CCN(Cc2cc(=O)oc3cc(OC)ccc23)CC1	-1.21
CCOc1ccc(CN2CCN(CCCn3cccn3)CC2CCO)cc1 (stereo not drawn)	-83
C#CCNC(=O)C1=C[C@H](c2ccc3c(c2)OCO3)C[C@H](OCCCCO)O1	15
C=CCNC(=S)/C(=C(\[O-])c1ccc(Cl)cc1)[n+]1ccccc1	11.2
COc1ccc(Cc2nc3ccc(C(=O)NC(C)c4cn(C)nc4C)cc3o2)cc1 (stereo not drawn)	9.59
COc1ccc(CCNC(=O)C2CCN(Cc3nc(-c4cccc(Cl)c4)oc3C)CC2)cc1OC	-80.9
CCCCCCCNC1=CC(=O)CC(c2ccccc2)C1 (stereo not drawn)	-63.2
CCOC(=O)c1cc2c(=O)n3ccccc3nc2n(CCCOC)c1=NC(=O)c1ccncc1	-40
CC1CCc2c(sc3nc(CN4CCN(S(=O)(=O)c5ccccc5[N+](=O)[O-])CC4)[nH]c(=O)c23)C1 (stereo not drawn)	-0.366
CCOC(=O)C1CCCN(CC(=O)Nc2c(C(=O)OC)[nH]c3ccc(Br)cc23)C1 (stereo not drawn)	-3.53
Cc1cccn2c(=O)c3cc(C(=O)NCc4cccnc4)c(=N)n(CC4CCCO4)c3nc12 (stereo not drawn)	-78.5
CCN(CC)S(=O)(=O)c1cccc(NC(=O)c2ccc(C#N)cc2)c1	3.29
Cc1nc2cc(C(F)(F)F)ccc2n1C1CCN(Cc2nnnn2Cc2cccs2)CC1	-2.78
CC1CN(CCCCOc2ccc(F)cc2)CC(C)O1.O=C(O)C(=O)O (stereo not drawn)	-4.39
CSCCC(=O)N(C)CC1CCN(CCc2cccc(C(F)(F)F)c2)CC1	-27.3
O=C(CCn1nnc2ccccc2c1=O)N[C@@H](Cc1c[nH]c2ccccc12)C(=O)O	11.6
Cc1cccc(NC(=O)Cn2c(=O)n(Cc3ccco3)c(=N)c3c4c(sc32)COC(C)(C)C4)c1	3
CCN(CC)c1ccc(/C=C/c2ccc3ccc(OC)cc3[n+]2CC)cc1.[I-]	-85
O=C(NCCN1CCN(C(=O)c2cc3ccccc3oc2=O)CC1)c1cc2ccccc2oc1=O	-0.615
CNC(=O)CSc1nc2cc(S(=O)(=O)Nc3ccccc3OC)ccc2o1	9.52

Structure (SMILES)	hERG current change (%, negative = inhibition) at 1uM [%]
COc1ccc(/C=C2\CCCC3C2=NN(C(=O)CSc2ncn[nH]2)C3c2ccc(OC)cc2)cc1 (stereo not drawn)	16.5
Cn1c(SCC(=O)Nc2cccc(F)c2)nnc1-c1cccnc1	-6.1
COC(=O)C1=C(C)N(C)C(C)=C(C(=O)OC)C1c1ccc(F)c(Br)c1	6.36
Cc1c(C(=O)NCc2ccco2)oc2ccccc12	9.16
CCc1ccc2oc(-c3ccc(OC)cc3)cc(=[NH+]c3c(C)n(C)n(-c4ccccc4)c3=O)c2c1.F[B-](F)(F)F	-33.7
c1ccc(N2CCN(c3nc(-c4cccs4)nc4ccccc34)CC2)cc1	4.12
O=c1c2c(-c3cccs3)csc2ncn1-c1ccc(Br)cc1	-2.84
O=C(Nc1ccnn1C1CCN(CC2CC=CCC2)CC1)c1ccccc1Cl (stereo not drawn)	-37.8
COC(=O)c1sc(S(=O)(=O)NC(C)C(=O)O)c(C(=O)OC)c1C (stereo not drawn)	-4.83
CCOCCCNc1nc2nc3ccc(C)cn3c(=O)c2cc1C(=O)NCC1CCCO1 (stereo not drawn)	-76
N=c1c(C(=O)NC2CCCC2)cc2c(=O)n3ccccc3nc2n1CCN1CCOCC1	-94.2
CC(c1ccncn1)N(C)C(=O)c1ccc2oc(Cc3ccccc3)nc2c1 (stereo not drawn)	9.8
COc1ccc(OCc2n(CC(=O)OC3CC(C)CCC3C(C)C)c3ccccc3[n+]2C)cc1.[Cl-] (stereo not drawn)	-45.5
CCCCn1c(CCNC(=O)CC)nc2ccccc21	0.197
COc1cccc(NC(=O)C2CCCO2)c1 (stereo not drawn)	11.7
COc1ccc(NC(=O)C/C(C)=N/NC(=O)C(=O)NC2CCCCC2)c(OC)c1	-3.65
COc1ccc(Nc2nc(N)nc(CN3CCN(c4ccccn4)CC3)n2)cc1	-37.1
OCC1(CCc2ccccc2)CCN(Cc2ccccc2Cl)CC1	-54.6
CN(C)c1ccc(/C=C(\NC(=O)c2ccccc2)C(=O)NCc2cccnc2)cc1	-0.749
CC(Oc1ccc(Br)cc1)C(=O)NC1CCN(Cc2ccccc2)CC1 (stereo not drawn)	-59.6
COc1ccc(NC(=O)CCN2CCN(C/C=C/c3ccccc3)CC2)cc1	-37.8
Cc1cc(N2CCN(C)CC2)n2nc(-c3ccc(Cl)cc3)nc2n1	-67.2
CCOC(=O)C1CCN(C2CC(=O)N(c3ccc(OCC)cc3)C2=O)CC1 (stereo not drawn)	2.22
Cc1ccc(Nc2nc(NCCCN3CCOCC3)nc(N)c2[N+](=O)[O-])cc1	-56.2

Structure (SMILES)	hERG current change (%, negative = inhibition) at 1uM [%]
COc1ccc(CCNC(=O)c2ccc(CN3CCC(Cc4ccccc4)CC3)cc2)cc1OC	-3.19
O=C(NC1CCCN(Cc2ccc(Cl)cc2)C1)c1c(F)ccc(F)c1F (stereo not drawn)	-55.4
COc1cccc(CN2CCN(Cc3cccn3-c3cccnc3)CC2CCO)c1 (stereo not drawn)	-62.2
COc1cc(CN2CCN(Cc3ccc(C)cc3)CC2)c([N+](=O)[O-])cc1OC.O=C(O)C(=O)O	-73.4
Cn1c(=O)[nH]c(=O)c2c1nc(N1CCN(Cc3ccccc3)CC1)n2CCCc1ccccc1	-22
Cc1cccn2c(=O)c3cc(C(=O)NC4CCCCCC4)sc3nc12	15.1
O=c1ccc(-c2nc3ccccc3n2Cc2ccc(Cl)cc2)c[nH]1	-50.5
CCCCOC(=O)C[N+](C)(C)CCOC1CC2CCC1(C)C2(C)C.[Br-] (stereo not drawn)	-4.93
Nc1nc(CN2CCN(c3ccccc3F)CC2)nc(Nc2ccccc2)n1	0.21
O=C(/C=C/c1ccccc1)Nc1cc(S(=O)(=O)N2CCOCC2)ccc1N1CCCC1	15.7
Cc1ccc(S(=O)(=O)N2CCN(c3ccccc3)CC2)cc1C(=O)NC1CCCCC1	10.8
COc1ccc(OCCSc2nc(N)cc(N)n2)cc1	-5.65
CC(=O)c1ccc(NC(=O)COC(=O)c2c[nH]c3ccccc23)cc1	14.4
Clc1ccc(SCCOCCN2CCCCCC2)cc1.O=C(O)C(=O)O	-20.6
COC(=O)C1=C(c2ccc(-c3ccccc3)c(F)c2)C[C@@H]2CC[C@H]1N2C(=O)NCCc1ccccc1	15.4
Cc1ccc(OCC(O)CN2CCN(CC(O)COc3ccc(C)cc3)CC2)cc1 (stereo not drawn)	-8.83
O=C(CNC(=S)N(CCCN1CCOCC1)Cc1cccs1)NCc1ccccc1Cl	-35.5
Cc1ccc(-n2ncc3c2CCCC3NC(=O)c2csnn2)cc1C (stereo not drawn)	2.61
CCOC(=O)N1CCN(C(=O)/C(=C/c2ccc(OC)cc2)NC(=O)c2ccccc2)CC1	-27.1
Fc1ccc(CSc2ccc3nnc(-c4cccnc4)n3n2)cc1	-31.8
CCN(CC(=O)Nc1c(F)cccc1F)C(=O)CSC(=S)N1CCCC1	6.34
